The panel holds about 83,000 compounds, 20% with a hit somewhere; the sample as a whole holds those more often.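 48-hour exposure, single concentration, 96-well plates; percent growth endpoint where 0 means no net growth. Active: below 10.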 Active and inactive are the calls of the source.

This test deals with M14 melanoma. Nature of the test: NCI-60 one-dose screen, 48 h (100 = growth as untreated, 0 = no growth, -100 = all killed). To be noted: 10 µM unless noted. As for the experimental part: Growth inhibition of the M14 human tumor cell line is measured as a screen for anti-cancer activity. Cells are grown in 96 well plates and exposed to the test compound for 48 hours. Compounds are tested at a single concentration, which is 10^-5 M for most compounds. The reported endpoint is percent growth (GI% or GIPRCNT), where numbers from 0 - 100% represent growth inhibition, and numbers from -100% - 0 represent cell death. For example, a value of 40 represents 60% growth inhibition. A value of 0 means no net growth occurred over the course of the experiment. A value of -40 indicates 40% of cells at the beginning of the experiment died by the end of the experiment. A value of -100 means all cells are dead at the end of the experiment.
NCI-60 Human Tumor Cell Lines Screen was performed using the standard one-dose NCI protocol, which is described in more detail at https://dtp.cancer.gov/discovery_development/nci-60/default.htm.
Compounds with GIPRCNT values below 10 were considered active. Activity score was based on GIPRCNT using the following formula: […]
Score is 0 for GIPRCNT values of 100 or above, 50 for GIPRCNT values of 0, and 100 for GIPRCNT values of -100.
Regarding `O=C(CCCCCCSc1nc(-c2ccc(Cl)cc2)cc(-c2ccc(Cl)cc2)n1)NO`, the growth was 31.7% (inactive).

Consider `O=C(NCCCNC(=O)OCc1ccc2c(Br)cc(Br)c(O)c2n1)OCc1ccc2c(Br)cc(Br)c(O)c2n1`, for which the growth is -65.8% (active).

As for `Cc1ccc(S(=O)(=O)NCCCNc2nccc(-c3c(-c4cccc(F)c4)nc4occn34)n2)cc1`, the growth is 57% (inactive).

Turning to `COc1cc2c(c(OC)c1OC)-c1ccc(NNC(N)=S)c(=O)cc1[C@@H](NC(C)=O)CC2`, the growth is -2.7% (active).

As for `C=C(C)[C@@H]1CC[C@]2(C)[C@H](CC[C@@H]3[C@@H]([C@@](C)(O)CCC=C(C)C)CC[C@]32C)[C@@]1(C)CCC(=O)N1CCN(C)CC1`, the growth was -70.5% [100 µM] (active).

In the case of `C[C@@H]1C[C@H]2C(=O)O[C@@H](C)[C@H](NC(=O)[C@H](Cc3cc(F)cc(F)c3)NC(=O)Nc3ccc(Cl)cc3F)C(=O)N3C[C@H](O)C[C@H]3C(=O)N3CCN(C)C[C@H]3C(=O)N[C@@H](C)C(=O)N2C1`, the growth is 72.9% (inactive).

Take `CCN(CC)CCCOc1ccc2c(c1)O/C(=C\c1cccc(OC)c1)C2=O`: the growth was 92.6% (inactive).

Take `CC1=C/C(=C(\c2cc(C)c(O)c(C(=O)O)c2)c2c(Cl)cccc2Cl)C=C(C(=O)O)C1=O`: the growth was 97.4% (inactive).

With `C=C(C)[C@@H]1CC[C@]2(C(=O)NCCNCCNCCN)CC[C@]3(C)[C@H](CC[C@@H]4[C@@]5(C)CCC(=O)C(C)(C)[C@@H]5CC[C@]43C)[C@@H]12`, the growth is -62.8% [100 µM] (active).

Regarding `CCOC(=O)c1nn(C2CCCCO2)c2ccc(NC(=O)Cn3nnc4ccccc43)cc12` (stereo not given), the growth was 102% (inactive).

As to `O=C(NCCCNC(=O)OCc1ccc2cccc(O)c2n1)OCc1ccc2cccc(O)c2n1`, the growth was 38.9% (inactive).

With `O=C(CCNCc1ccccc1)c1ccccc1`, the growth is 105% (inactive).

Take `COCCCNc1nc(NC(=O)c2cc(Br)cc(C(F)(F)F)c2)cc(-c2cccnc2)n1`: the growth is 96.5% (inactive).

As to `C=C(C)[C@@H]1CC[C@]2(COC(=O)c3ccccc3C(=O)O)CC[C@]3(C)[C@H](CC[C@@H]4[C@@]5(C)CC[C@H](OC(=O)c6ccccc6C(=O)O)C(C)(C)[C@@H]5CC[C@]43C)[C@@H]12`, the growth was 29.6% [100 µM] (inactive).

`CCN(CC)c1ccc2cc(C(Nc3ccc(Br)c(C(F)(F)F)c3)c3nnnn3C(C)(C)C)c(=O)oc2c1` (stereo not given): the growth was 103% (inactive).

Take `CC[C@@](C)(NC(=O)[C@H](C)NC(=O)CCNC(=O)C(C)(C)NC(=O)[C@H](C)NC(=O)[C@@H]1CCCN1C(=O)[C@@](C)(CC)NC(=O)[C@H](Cc1ccccc1)NC(=O)C1CCCN1C(=O)C(C)(C)NC(=O)C1CCCN1C(=O)C(C)(C)NC(C)=O)C(=O)NCCC(=O)N[C@@H](CC(C)C)C(=O)NC(C)(C)C(=O)NCCC(=O)N[C@@H](CC(C)C)C(=O)NC(C)(C)C(=O)NC(C)(C)C(=O)N[C@@H](CC(C)C)C(=O)NCCC(=O)NCO` (stereo not given in full): the growth was -88.6% (active).

Turning to `C=CCCC1(C)NC(=O)NC1=O` (stereo not given), the growth is 98.1% (inactive).

On to `COc1ccc(C2=C(c3cn(C)c4ccccc34)C(=O)OC2)cc1OC`, for which the growth is 50% (inactive).

With `O=C(O)c1cn(C2CC2)c2cc(N3CCN(Cc4c(O)ccc5ccccc45)CC3)c(F)cc2c1=O`, the growth was 47.6% (inactive).

Regarding `O=C(Nc1cccnc1)c1ccc2ccc3ccc(C(=O)Nc4cccnc4)nc3c2n1`, the growth is 15.5% (inactive).

`Cc1ccc(C2=C/C(=C/c3ccc(Br)cc3)C(=O)N2CCc2ccc(S(N)(=O)=O)cc2)cc1`: the growth is 97.5% (inactive).

On to `CCc1ccc(-c2ccc(COc3ccc(CC4SC(=O)NC4=O)cc3)cc2)cc1` (stereo not given), for which the growth is 79.6% (inactive).

Take `C/C=C/C1OC23CCCCC2C(C#N)(C(=N)O3)C1(C#N)C#N` (stereo not given): the growth is 92.8% (inactive).

With `CC1Cc2ccc(OCCN(C)C)cc2C1=O` (stereo not given), the growth was 99.4% (inactive).

`COc1ccc(C2CC(c3ccc4ccccc4c3)=NN2c2nc(O)c(C3=c4cc(OC)ccc4=NC3=O)s2)cc1` (stereo not given): the growth is -67.1% (active).

With `Cc1ncc(C(=O)Nc2ccc(CN3CCN(C)CC3)c(C(F)(F)F)c2)cc1C#Cc1c(N)ncc2ccc(C#N)cc12`, the growth is -12% (active).

On to `CCC(Br)(CC)C(=O)c1ccc(OCC(=O)O)c(Cl)c1Cl`, for which the growth was 116% (inactive).

Regarding `Cc1ccc(NC(=S)/N=c2/n(-c3ccccc3)nc3n2CCN3C2=NCCN2)cc1`, the growth was 82.8% (inactive).

Regarding `Cc1nc(Cl)c2c(n1)N(C)c1ccc(Cl)cc1C(C)C2` (stereo not given), the growth was 86.9% (inactive).

Consider `COc1ccc2c(c1)c(-c1noc(C(=O)c3cn(C)c4ncc(Br)cc34)n1)cn2C`, for which the growth was 91.3% (inactive).

With `COC(=O)C(=Cc1ccccc1[N+](=O)[O-])C(=O)OC`, the growth was 32% (inactive).

For the compound `CCCc1cc2cc(-n3nc(C)c4c3CC(C)(C)CC4=O)cc(NC3CCSCC3)c2c(=O)[nH]1`, the growth was 56.6% (inactive).

As for `O=C1NC(=O)c2cc([N+](=O)[O-])cc3cccc1c23`, the growth is 93.3% (inactive).

`Cc1cccc(/C=C2\N=C(c3ccccc3)N(c3ccc(S(N)(=O)=O)cc3)C2=O)c1`: the growth is 107% (inactive).

`CNC(=O)c1cc(Oc2ccc3nc(NC(=O)c4ccc5ncccc5c4)sc3c2)ccn1`: the growth is 102% (inactive).

Turning to `CCN(CC)c1ccc(/C=C/c2ccc3cc(C)ccc3[n+]2CC)cc1`, the growth is 2.07% (active).

On to `Cn1cc(-c2nnc(-c3cn(C)c4ncc(Br)cc34)o2)c2ccccc21`, for which the growth was 96.4% (inactive).

`COc1ccc(/C=C(/C2=NCCN2)n2ccc3ccccc32)cc1`: the growth is 86.2% (inactive).

On to `O=S(=O)(NCc1ccccc1)c1ncnc2nc[nH]c12`, for which the growth is 108% (inactive).

Consider `Cc1nn(-c2ccccc2)c(N2CCOCC2)c1-c1nc2ccc([N+](=O)[O-])cc2[nH]1`, for which the growth is 108% (inactive).
